Assay outcomes: PubChem, National Center for Advancing Translational Sciences (NCATS)
TDP1 block: blocks human tyrosyl-DNA phosphodiesterase 1 | recombinant TDP1, AlphaScreen DNA substrate cleavage | 0.28% of 350,000 active | Potency, µM (doses to about 130 µM), for inactives: top-dose activity change, negative = inhibition, most hits filed as inhibitors | AID 485290; note: potency is the fitted concentration of half-maximal effect; nearly all actives have a fitted effect of over 40% in size
Target sequence (Q9NUW8 whole entry, looked up): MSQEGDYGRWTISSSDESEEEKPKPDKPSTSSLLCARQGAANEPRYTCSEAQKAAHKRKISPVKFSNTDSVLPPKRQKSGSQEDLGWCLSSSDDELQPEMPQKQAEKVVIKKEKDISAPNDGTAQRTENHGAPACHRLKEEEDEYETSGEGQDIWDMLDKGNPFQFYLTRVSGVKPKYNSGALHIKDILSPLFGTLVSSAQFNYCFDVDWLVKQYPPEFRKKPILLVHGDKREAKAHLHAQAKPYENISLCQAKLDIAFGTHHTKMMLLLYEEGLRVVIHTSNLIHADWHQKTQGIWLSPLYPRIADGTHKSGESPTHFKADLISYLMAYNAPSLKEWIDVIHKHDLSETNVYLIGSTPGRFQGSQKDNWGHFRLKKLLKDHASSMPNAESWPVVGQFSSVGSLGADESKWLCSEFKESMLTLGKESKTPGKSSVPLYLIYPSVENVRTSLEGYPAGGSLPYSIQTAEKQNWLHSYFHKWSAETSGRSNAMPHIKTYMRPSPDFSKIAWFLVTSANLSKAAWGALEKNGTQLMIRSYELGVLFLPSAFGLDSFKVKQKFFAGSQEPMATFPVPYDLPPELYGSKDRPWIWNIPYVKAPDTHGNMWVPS
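Here, a 5' biotin and 3' phosphotyrosine-FITC DNA oligonucleotide reports Tdp1 activity: intact substrate bridges AlphaScreen beads, while cleavage leaves a 3' phosphate and drops signal. All incubations at room temperature.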
CtBP-E1A blk: inhibitors of CtBP/E1A interaction. AlphaScreen GST-E1A/His-CtBP binding, 1536-well; stronger effect = lower value. activity change, % (no concentration beside the values). 0.49% of 340,000 active. AID 651724; in the data active = activity change below about -65%; inconclusive = mostly about -30% to -63%
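AlphaScreen with 125 nM GST-E1A and 125 nM His-CtBP (5X stocks) in Tris pH 8.0, 300 mM NaCl, BSA, Tween 20, TCEP. Compounds preincubated 2 h at 37 deg C, then glutathione donor/nickel acceptor beads added for 1 h at 37 deg C in dark.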
TDP1 cell noCPT: qHTS for Inhibitors of human tyrosyl-DNA phosphodiesterase 1 (TDP1): qHTS in cells in absence of CPT. Potency, µM (series often up to 46.2 µM), for the others: at the highest dose activity change, negative = growth inhibition, most hits filed as inhibitors. 15% of 420,000 active. AID 686978, 2013. DT40 Tdp1-/- hTDP1 cells, no CPT, ATP luminescence, 48 h; note: potency is the fitted concentration of half-maximal effect; nearly all actives have a fitted effect of over 55% in size
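Compound effects on proliferation are scored in DT40 Tdp1-/-;hTDP1 cells in the absence of CPT. ATP levels (CellTiter-Glo luminescence) are recorded after a ≥48 hr, 37 °C incubation.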
TDP1 cell CPT: DT40-hTDP1 cell growth loss with CPT; chicken DT40 Tdp1-/-;hTDP1 cells + 20 nM CPT, ATP luminescence, 48 h; Potency, µM (highest dose often 46.2 µM), inactives show at the top dose activity change, negative = growth inhibition, usual class: inhibitors; 12% of 420,000 active; note: potency is the fitted concentration of half-maximal effect; nearly all actives have a fitted effect of over 55% in size
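Chicken DT40 Tdp1-/- cells stably complemented with human TDP1 were seeded at 400 cells/well in medium containing 20 nM camptothecin, exposed to pin-transferred compounds, and grown at 37 °C for at least 48 hr. Viability was read as ATP luminescence.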
Six1-Eya2 inh: Six1/Eya2 interaction inhibition | 0.56% of 360,000 active | Q15475+O00167 | activity change, % (test concentration not listed) | AID 651725 | AlphaScreen GST-Six1/His-Eya2 binding, biochemical; stronger effect = lower value; in the data active = activity change below about -65%; inconclusive = mostly about -30% to -63%
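Six1/Eya2 binding was read as AlphaScreen signal after compounds were pinned into GST-Six1 plus His-tagged Eya2 (5X stock 250/500 nM) in pH 8.0 Tris/NaCl/TCEP buffer, beads added, then incubated 1 h, 37 C, dark.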
IL-1B inflam inh: blocks inflammasome-driven IL-1 beta release | THP-1 LPS/ATP IL-1B secretion, AlphaLISA, 16 h; stronger effect = lower value | activity change, % at 57.5 µM | 4.7% of 360,000 active; in the data active = activity change below about -50%; inconclusive = mostly about -30% to -49%
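Secreted IL-1B measured by AlphaLISA bead assay after 16 h compound exposure of THP-1 cells; compounds (final up to 57.5 uM) added 1 h before LPS (250 ng/mL) and ATP (1.25 mM) stimulation; lower signal means less secretion.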
* marks the source's active call; other numbers are inactive results; i = inactive; ? = inconclusive; / = no result shown; ! = a repeat was not active; [ ] = dose if it differs, or a comment. Only some compounds are listed: those with a hit (about 18% of all), similar ones and a draw of the others. Unless noted, calls come from the whole dose curve; as a rule, active = well fitted curve in the direction sought with a large enough effect; inconclusive = small, poorly fitted or top-dose-only effect, or another doubt; inactive = no such curve, though single readings can be large; an effect the other way counts as inactive or inconclusive. % is set by controls: 0 for no effect and ±100 for the full control effect.

SMILES	TDP1 block	CtBP-E1A blk	TDP1 cell noCPT	TDP1 cell CPT	Six1-Eya2 inh	IL-1B inflam inh
CCOC(=O)N1CCN(S(=O)(=O)N2CCCC(C(=O)NCc3cc(Br)ccc3OC)C2)CC1 (stereo not drawn)	-3%	7	13µM*	18µM*	3	-12
COc1cc(C(=O)OCc2cc(=O)n3nc(C4CCCCC4)sc3n2)cc(OC)c1OC	5%	/	10µM*	12µM*	/	/
COCC(=O)N(C)c1nnc(-c2ccc([N+](=O)[O-])cc2)s1	1%	52	2%	-29%	22	-58*
CC(C)C(=O)Nc1ccc(C(=O)NNC(=S)NC(=O)c2ccccc2[N+](=O)[O-])cc1	5%	3	1%	9%	-5	-10
O=C(NCc1ccc(Cl)cc1)C1CCN(S(=O)(=O)c2cc([N+](=O)[O-])ccc2Cl)CC1	2%	/	16µM*	23µM*	-14	-17
C[C@@H]1CN([C@H](C)CO)C(=O)c2cc(Br)cnc2O[C@H]1CN(C)C(=O)Nc1ccc2c(c1)OCO2	/	22	-25%	-5%	22	26
CC(CN(C)Cc1ccccc1)OC(=O)c1ccc(F)cc1 (stereo not drawn)	-3%	11	10µM*	15µM*	14	-8
Cc1ccc(S(=O)(=O)Nc2ccc(S(=O)(=O)NC(C)(C)C)cc2)cc1	2%	-3	-8%	-4%	6	-14
CCCn1c(N)c(N(CCOC)C(=O)c2ccccc2F)c(=O)[nH]c1=O	3%	5	-4%	12%	10	-3
COc1cc(NC(=O)C(Cc2ccccc2)NS(=O)(=O)c2cccs2)cc(OC)c1 (stereo not drawn)	3%	/	-28%	23µM*	/	/
O=[N+]([O-])c1cc(/C=N/N2CCOCC2)cs1	/	-2	-5%	12%	1	-13
COc1ccc(CNC(=O)c2cccn2-c2nnc(N3CCCC3)s2)c(OC)c1	5%	/	16µM*	?	/	/
COc1ccc(-c2ccc(CN3C(C(C)C)C(=O)N(Cc4cn(CC5CCCCC5)nn4)CCS3(=O)=O)cc2)cc1OC (stereo not drawn)	/	-7	1.6µM*	?	-5	?
O=C(NC(=S)Nc1ccccc1N1CCCC1)c1ccc([N+](=O)[O-])cc1	1%	32	18µM*	26µM*	?	-21
Cc1nc2ccccn2c1CN(C)C(=O)C1CCC(=O)N(Cc2cccc(F)c2)C1 (stereo not drawn)	3%	5	0%	-6%	1	16
CCc1ccc(C2C3=C(CC(C)(C)CC3=O)OC3=C2C(=O)CC(C)(C)C3)cc1	3%	9	23µM*	?	-2	-14
O=C1/C(=C/c2ccccc2Cl)SC(=S)N1CCC(=O)N1CCCCC1CCO (stereo not drawn)	12%	/	10µM*	16µM*	-14	?
COc1ccc2nc(NC(C)=O)sc2c1	2%	3	?	?	0	-12
O=C(OCC(=O)N1CCCC1=O)c1cc(S(=O)(=O)N2CCOCC2)ccc1F	/	-3	-3%	-19%	-1	-7
Cc1ccc(C(=S)N2CCCCCC2)cc1	5%	1	23µM*	16µM*	-4	13
C=CCn1cc(C(=O)N2CCc3ccccc3C2)c(=O)c2cc(S(=O)(=O)N(CC)CC)ccc21	1%	8	18µM*	?	1	-25
CCOc1ccc(C2C(C#N)=C(N)Oc3cc(O)ccc32)cc1OCC (stereo not drawn)	/	-2	?	?	-1	50
CCC(CC)CN1CCC(CN2C(=O)C(=O)NC[C@@H]2[C@@H](C)CC)CC1	/	2	-2%	3%	1	10
Cc1cccc(OCC(=O)Nc2ccc(N3CCN(C(=O)c4ccco4)CC3)cc2)c1	12%	-6	21µM*	18µM*	-9	-54*
